Bioassay records as filed in PubChem BioAssay.
G9a inh = blocks human histone lysine methyltransferase G9a; Potency, µM (titrated, usually from 102 µM), without a hit: at the highest dose activity, negative = inhibition, usual class: inhibitors; G9a H3K9 monomethylation, AlphaScreen, 2 h; 8.8% of 350,000 active; Q96KQ7; also: % is scaled to controls: 0 for no effect and ±100 for the full control effect; nearly all actives have a fitted effect of over 75% in size
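Compounds were preincubated with 20 nM G9a for 15 min, after which biotinylated H3K9 peptide (500 nM) and SAM (20 uM) started a 2 h room-temperature reaction. Monomethylated product was quantified by antibody-based AlphaScreen chemiluminescence.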
Sfp PPTase inh = Sfp phosphopantetheinyl transferase inhibition; Biochemical Sfp PPTase activity, qHTS; 3.5% of 310,000 active; Q9F4F7; Potency, µM, without a hit: largest response in the series, negative = inhibition, hits mostly inhibitors; AID 1490;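 also: the enzyme is Sfp with the accession as filed and its product quenches rhodamine fluorescence; 0% = enzyme reaction without inhibitor and -100% = no enzyme wells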
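Reaction rates are the 30-min fluorescence difference (ex 525, em 598 nm) in wells containing 15 nM Sfp, 5 uM rhodamine-CoA and 12.5 uM BHQ-2-YbbR at pH 7.6 with 10 mM MgCl2.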
JMJD2A Tudor = inhibitors of human JMJD2A Tudor domain. AlphaScreen JMJD2A-Tudor / H3K4me3 peptide binding. Potency, µM (top dose mostly 114 µM), for inactives: top-dose activity change, negative = inhibition, most hits filed as inhibitors. AID 504339. 4.4% of 390,000 active; also: % is scaled to controls: 0 for no effect and ±100 for the full control effect; nearly all actives have a fitted effect of over 50% in size
Target sequence (O75164 whole entry, looked up, the tested form may be a part): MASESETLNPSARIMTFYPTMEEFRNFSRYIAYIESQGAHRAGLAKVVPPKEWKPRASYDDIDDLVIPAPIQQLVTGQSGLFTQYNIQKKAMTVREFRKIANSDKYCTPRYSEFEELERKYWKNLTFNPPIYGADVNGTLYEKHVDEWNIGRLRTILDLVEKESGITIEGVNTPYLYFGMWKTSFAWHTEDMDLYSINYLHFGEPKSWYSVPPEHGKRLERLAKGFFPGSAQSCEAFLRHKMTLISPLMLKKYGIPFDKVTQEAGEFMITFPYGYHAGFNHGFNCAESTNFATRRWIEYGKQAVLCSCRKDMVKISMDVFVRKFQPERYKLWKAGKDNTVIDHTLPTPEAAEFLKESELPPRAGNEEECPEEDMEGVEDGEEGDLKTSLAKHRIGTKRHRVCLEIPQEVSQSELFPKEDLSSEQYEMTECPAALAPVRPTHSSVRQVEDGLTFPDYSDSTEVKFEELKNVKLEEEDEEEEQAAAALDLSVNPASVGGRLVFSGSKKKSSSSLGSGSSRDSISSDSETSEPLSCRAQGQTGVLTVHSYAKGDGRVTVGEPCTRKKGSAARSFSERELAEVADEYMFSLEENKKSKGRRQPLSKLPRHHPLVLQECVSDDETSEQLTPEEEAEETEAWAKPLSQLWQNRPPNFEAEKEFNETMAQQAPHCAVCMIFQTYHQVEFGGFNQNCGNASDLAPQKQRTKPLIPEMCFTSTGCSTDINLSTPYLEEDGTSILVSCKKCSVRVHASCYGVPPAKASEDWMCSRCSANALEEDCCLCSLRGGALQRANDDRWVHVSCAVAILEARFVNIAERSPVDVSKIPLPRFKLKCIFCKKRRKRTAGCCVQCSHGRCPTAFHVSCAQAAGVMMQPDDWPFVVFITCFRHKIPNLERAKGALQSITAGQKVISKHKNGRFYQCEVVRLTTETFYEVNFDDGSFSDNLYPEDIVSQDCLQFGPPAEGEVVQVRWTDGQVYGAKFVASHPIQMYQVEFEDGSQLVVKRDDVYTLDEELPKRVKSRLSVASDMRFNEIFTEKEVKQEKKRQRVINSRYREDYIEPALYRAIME
BAZ2B inh = BAZ2B (human) inhibition; Potency, µM (highest dose often 114 µM), without a hit: top-dose activity change, negative = inhibition, most hits filed as inhibitors; AlphaScreen BAZ2B-H3K14Ac peptide displacement; 4.4% of 360,000 active; Q9UIF8; also: % is scaled to controls: 0 for no effect and ±100 for the full control effect; nearly all actives have a fitted effect of over 60% in size
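Protein-peptide AlphaScreen: BAZ2B 50 nM, b-H3K14Ac 50 nM, 1x PBS pH 7.4 + 0.01% Tween-20. Preincubation 30 min RT; cpd 30 min RT (top 110 uM); beads 20 min RT, light-protected.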
HP1b chromo inh = inhibitors of HP1-beta chromodomain binding to methylated histone tails; P83916; AlphaScreen HP1-beta / biotin-H3K9me3 peptide binding; Potency, µM (highest dose often 114 µM), for the others: top-dose activity change, negative = inhibition, usual class: inhibitors; 0.56% of 390,000 active; AID 540317; also: nearly all actives have a fitted effect of over 70% in size
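HP1-beta protein (50 nM final) preincubated 30 min at room temperature with biotinylated H3(1-18)K9me3 peptide (50 nM) in PBS pH 7.4, 0.01% Tween-20, then compound added for 30 min. AlphaScreen streptavidin donor/nickel chelate acceptor beads (10 ug/mL final), 30 min dark, luminescence read.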
* hit, by the source's call; ? = inconclusive; / = not tested or not shown; [ ] = dose if it differs, or a comment. Shown are actives, neighbours in structure and some others; about 12% of the full set was active somewhere. Calls follow the shape of the dose curve; as a rule, active = well fitted curve in the direction sought with a large enough effect; inconclusive = small, poorly fitted or top-dose-only effect, or another doubt; inactive = no such curve, though single readings can be large; an effect the other way counts as inactive or inconclusive. Potency is read from the fitted curve at half-maximal effect.

SMILES	G9a inh	Sfp PPTase inh	JMJD2A Tudor	BAZ2B inh	HP1b chromo inh
CCOc1ccc(CCNC(=O)c2nccnc2C(=O)O)cc1OCC	50µM*	-10%	-2%	?	20%
O=C(Nc1nnc(C2=COCCO2)o1)c1cccc(Br)c1	45%	15%	-3%	71µM*	35%
O=C(CCN1C(=O)C2CC=CCC2C1=O)Nc1cc(C(F)(F)F)ccc1N1CCCC1 (stereo not drawn)	?	/	-30%	8%	16%
CC1CCN(C(=O)C2CCN(CCCc3ccccc3)CC2)CC1	14µM*	-14%	/	?	/
CCOc1ccc(S(=O)(=O)N(CC)CC)cc1NS(=O)(=O)c1ccc(F)c(F)c1F	-8%[59 µM]	15%	50µM*	8%	9%
CCCNc1nc(C)c(C(C)=O)cc1C#N	0%	19%	-7%	50µM*	32%
COc1ccc(CCNC(=O)c2cc(=O)[nH]c3ccccc23)cc1	5%	10%	-10%	1%	16%
CC(C(=O)Nc1ccc(S(=O)(=O)N2CCCC2)cc1)N(C)CC(=O)Nc1cccc(F)c1 (stereo not drawn)	/	/	-6%	/	20%
CCCCCNC(=O)c1cc(S(=O)(=O)N2CCCC2)ccc1F	13%	4%	-9%	2%	19%
CC(=O)Nc1sc2c(c1C#N)CCCCC2	2%[59 µM]	-6%	-12%	19%	34%
Cc1noc(/C=C/c2ccco2)c1S(=O)(=O)N1CCC(C(=O)N(C)Cc2ccccc2)CC1	?	45µM*	-22%	-29%	-15%
COc1ccc(CCNC(=O)CN2CCCc3ccccc32)cc1OC	56µM*	2%	-24%	-45%	13%
CC(NC(=O)CCCCCN1C(=O)c2ccccc2C1=O)c1ccc2c(c1)CCCC2 (stereo not drawn)	8.9µM*	-18%	-35%	5%	10%
Cc1occc1C(=O)NNC(=O)COc1ccc(Br)cc1Br	8%[59 µM]	-19%	-17%	2%	26%
CCOC(=O)c1[nH]cnc1C(=O)Nc1cccc(Cl)c1	?	-2%	-15%	89µM*	3%
Cc1ccc(-n2c(SCC(=O)OC(C)C)nnc2-c2ccccn2)cc1	-8%[59 µM]	-14%	50µM*	50µM*	18%
NC(=O)c1ccc2nc(-c3ccccc3)c(-c3ccccc3)nc2c1	15%	5%	-6%	-22%	14%
CCCCCCCCCCOC(=O)Cn1c(COc2cccc(C)c2)[n+](C)c2ccccc21	23%[0.501 µM]	56µM*	-30%	-7%	44%
O=C(CN(CC1CCCO1)C(=O)CNS(=O)(=O)c1ccc(Cl)cc1)NCC1CCCO1 (stereo not drawn)	-13%[59 µM]	6%	-17%	-7%	27%
Cc1occc1C(=O)NCc1nc(-c2ccccc2)no1	10%	15%	-5%	-9%	8%
C#CCOCCOCCOCCNc1nc(N2CCOCC2)nc(N2CCN(C(=O)[C@H](CC(N)=O)n3cc(C(N)[C@@H](C)CC)nn3)CC2)n1 (stereo partly drawn)	/	/	-31%	/	25%
CCOC(=O)c1c(C)[nH]c(C)c1C(=O)COC(=O)C1CCCN1S(=O)(=O)c1ccccc1F (stereo not drawn)	50µM*	1%	-25%	?	-8%
CCOc1cc(C(=O)Nc2ccc(C(=O)NCCN(CC)CC)cc2)ccc1OCC(=O)N1CCOCC1	50µM*	/	8%	8%	40%
COc1cccc(-n2cc(-c3ccc(F)cc3)[nH]c2=S)c1	?	?	45µM*	50µM*	14%
NC(CS)C(=O)O (stereo not drawn)	16µM*	18µM*	/	/	/
SMILES	G9a inh	Sfp PPTase inh	JMJD2A Tudor	BAZ2B inh	HP1b chromo inh
CCn1c(CNC(=O)c2ccc(OC)cc2)nnc1SC	19%	3%	-3%	0%	42%
CCCCC1=CC2=CC(=O)C(C)(OC(=O)CCC(=O)OC)C(=O)C2=CO1 (stereo not drawn)	/	7%	/	/	/
Cc1cc(C)cc(C(=O)NC(CC(N)=O)c2ccc(NC3CCCCCCC3)c([N+](=O)[O-])c2)c1 (stereo not drawn)	?	6%	-22%	-34%	29%
COCCn1c(SCC(=O)c2ccccc2)nc2ccccc2c1=O	-7%	-10%	3%	5%	-6%
CCN(CC(=O)Nc1c(F)cccc1F)C(=O)Cc1ccc2c(c1)CCC2	10µM*	/	-9%	-6%	?
Cc1cc(C)c(NC(=O)OCCN2CCOCC2)c(C)c1	14%	1%	-28%[11.4 µM]	11%	?
Cc1ccc2oc(=O)c3cc(C(=O)N4CCN(c5ccccc5F)CC4)sc3c2c1	5%[59 µM]	/	-13%	-4%	41%
COc1ccc(-c2cc(C(=O)O)c(C)o2)cc1OC	0%[12.7 µM]	?	11%	-16%	33%
Cc1nn(C)cc1-c1csc(N)n1	-16%[59 µM]	2%	-12%	-27%	22%
Cc1ccccc1C(=O)Nc1ccc(O)c2c(=O)cc(-c3ccccc3Cl)oc12	-7%[59 µM]	?	-15%	-13%	47%
Cc1ccc2c(=O)cc(C(=O)Nc3c(C)cccc3C)oc2c1	?	/	3%	0%	25%
Cc1ccccc1C(=O)NNC(=O)CCc1ccccc1	-9%[12.7 µM]	16%	-8%[11.4 µM]	3%	39%
Cc1ccnc(Nc2nc(-c3ccc(O)cc3O)cs2)c1	79µM*	40µM*	?	50µM*	-10%
CCN1N=C(C)C=C(c2ccccc2)n2c1nc1ccccc12	79µM*	14%	-12%	-17%	25%
CCN(CC)c1ccc(N=CN2CCOCC2)cc1	11µM*	4%	79µM*	?	?
CC(=O)C1=C(O)C(=O)N(c2ccccn2)C1c1ccc(Cl)cc1 (stereo not drawn)	-14%	13%	-3%	10%	11%
O=C(NCc1ccccc1Cl)C1CCN(S(=O)(=O)N2CCC3(CC2)OCCO3)CC1	2%[12.7 µM]	24%	-2%	-1%	23%
COc1ccc2[nH]c(=O)c(CN(Cc3ccccc3OC)Cc3nnnn3CC3CCCO3)cc2c1 (stereo not drawn)	-8%	?	-12%	16%	23%
O=C1/C(=C\c2ccco2)NC(=S)N1c1ccccc1	/	-17%	56µM*	-5%	?
CC(C)CNS(=O)(=O)c1cc(C(=O)OCC(=O)N2CCOCC2)c(Cl)cc1Cl	3%	8%	-9%	0%	1%
Cc1cccc(N2CCN(C(=O)c3ccc4c(c3)NC(=O)C(CSCc3cccc(F)c3)N4)CC2)c1C (stereo not drawn)	10µM*	89µM*	/	?	/
Cc1cc(/C=N/NC(=O)C(O)(c2ccccc2)c2ccccc2)c(C)n1-c1cccc(C(=O)O)c1	40µM*	40µM*	?	56µM*	-4%
O=[N+]([O-])c1ccc(-c2csc(NN=C3CCCC3)n2)cc1	50µM*	16%	-28%	-1%	18%
